Calls of active or inactive are those of the source. How the source made its calls: active means hit-call score of the fitted dose curve at least 0.9, where 1 is the maximum; inactive means score below 0.9.
Assays:
Conditions in all cases: mRNA level, 48 h; actives raise or lower the signal
[1] = read-out: Cytochrome P450 3A4 (Homo sapiens) (UniProt P08684); assay: LTEA_HepaRG_CYP3A4: Life Technologies and Expression Analysis (LTEA) Assay for CYP3A4 using HepaRG (AID 2283487)
In short: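 CYP3A4 transcript measured by TaqMan qRT-PCR and normalized to three housekeeping genes after 48 h chemical exposure of human HepaRG cells. Top concentration 100 uM, half-log steps, 0.5% DMSO vehicle; gain or loss fitted against DMSO baseline.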

[2] = read-out: DNA damage-inducible transcript 3 (DDIT3), DDIT3 (gene 1649); assay: LTEA_HepaRG_DDIT3: Life Technologies and Expression Analysis (LTEA) Assay for DNA damage-inducible transcript 3 (DDIT3) using HepaRG (AID 2283488)
In short: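 Eight-point concentration-response (100 uM highest, half-log dilutions) in HepaRG, 48 h, duplicate wells. Endpoint: qRT-PCR mRNA, normalized (ACTB, GAPDH, POLR2A), bidirectional fitting with DMSO as baseline.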

[3] = read-out: Pro-epidermal growth factor (Homo sapiens) (UniProt P01133); assay: LTEA_HepaRG_EGF: Life Technologies and Expression Analysis (LTEA) Assay for Epidermal growth factor (EGF) using HepaRG (AID 2283489)
In short: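 EGF transcript measured by Fluidigm TaqMan qRT-PCR with three housekeeping genes for normalization, 48 h after dosing HepaRG cultures in duplicate (top 100 uM, half-log steps, 0.5% DMSO vehicle). Gain or loss relative to DMSO fitted.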

[4] = read-out: Early growth response protein 1 (EGR1) transcription factor, EGR1 (gene 1958); assay: LTEA_HepaRG_EGR1: Life Technologies and Expression Analysis (LTEA) Assay for Early growth response protein 1 (EGR1) transcription factor using HepaRG (AID 2283490)
In short: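 EGR1 expression change in human HepaRG after 48 h chemical exposure, assessed by housekeeping-normalized qRT-PCR; concentration-response up to 100 uM, fitted in both directions against DMSO controls.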

[5] = read-out: Ezrin (EZR), EZR (gene 7430); assay: LTEA_HepaRG_EZR: Life Technologies and Expression Analysis (LTEA) Assay for Ezrin (EZR) using HepaRG (AID 2283491)
In short: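 HepaRG, 48 h chemical exposure, 8-pt half-log series from 100 uM, 0.5% DMSO vehicle, duplicates. Read-out: EZR mRNA by TaqMan qRT-PCR (Fluidigm array), housekeeping-normalized; bidirectional curve fit vs DMSO baseline.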

[6] = read-out: Cytochrome P450 3A7 (Homo sapiens) (UniProt P24462); assay: LTEA_HepaRG_CYP3A7: Life Technologies and Expression Analysis (LTEA) Assay for CYP3A7 using HepaRG (AID 2283492)
In short: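 CYP3A7 transcript measured by qRT-PCR (ACTB, GAPDH, POLR2A normalization) after 48 h chemical exposure of HepaRG cells in duplicate. Eight half-log concentrations, maximum 100 uM, 0.5% DMSO vehicle; bidirectional curve fitting against DMSO baseline.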

[7] = read-out: CYP3A5 (gene 1577); assay: LTEA_HepaRG_CYP3A5: Life Technologies and Expression Analysis (LTEA) Assay for CYP3A5 using HepaRG (AID 2283493)
In short: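 Readout was CYP3A5 mRNA by qRT-PCR. HepaRG cultures were exposed for 48 h in serum-free induction medium to chemicals at up to 100 uM, and responses were fitted in both directions relative to DMSO vehicle.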

[8] = read-out: Fatty Acid-Binding Protein 1 (FABP1), FABP1 (gene 2168); assay: LTEA_HepaRG_FABP1: Life Technologies and Expression Analysis (LTEA) Assay for Fatty Acid-Binding Protein 1 (FABP1) using HepaRG (AID 2283494)
In short: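 Values reflect bidirectional concentration-response fitting of FABP1 mRNA change against 0.5% DMSO controls. Human HepaRG cultures received eight half-log doses (top 100 uM) for 48 h; expression quantified by TaqMan qRT-PCR with housekeeping-gene normalization.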

[9] = read-out: Cytochrome P450 7A1 (Homo sapiens) (UniProt P22680); assay: LTEA_HepaRG_CYP7A1: Life Technologies and Expression Analysis (LTEA) Assay for Cytochrome P450 7A1 (CYP7A1) using HepaRG (AID 2283496)
In short: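 Using 0.5% DMSO as vehicle and baseline, chemicals were tested in duplicate over an 8-point range from 100 uM on HepaRG cells for 48 h; qRT-PCR signals were normalised to ACTB, GAPDH and POLR2A.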

[10] = read-out: Glutathione S-Transferase (GSTA2), GSTA2 (gene 2939); assay: LTEA_HepaRG_GSTA2: Life Technologies and Expression Analysis (LTEA) Assay for Glutathione S-Transferase (GSTA2) using HepaRG (AID 2283497)
In short: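 Oxidative-stress marker GSTA2 is quantified by TaqMan qRT-PCR in HepaRG cultures treated 48 h across an eight-point range to 100 uM. Expression is normalized to endogenous controls and compared with 0.5% DMSO vehicle.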

[11] = read-out: Glutamate-cysteine ligase catalytic (GCLC), GCLC (gene 2729); assay: LTEA_HepaRG_GCLC: Life Technologies and Expression Analysis (LTEA) Assay for Glutamate-cysteine ligase catalytic (GCLC) using HepaRG (AID 2283498)
In short: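 Oxidative-stress marker GCLC is measured as mRNA change in human HepaRG liver cells after 48 h chemical treatment in 0.5% DMSO, eight concentrations from 100 uM. Activity is fitted bidirectionally against vehicle.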

[12] = read-out: growth arrest and DNA damage 45 (GADD45G), GADD45G (gene 10912); assay: LTEA_HepaRG_GADD45G: Life Technologies and Expression Analysis (LTEA) Assay for growth arrest and DNA damage 45 (GADD45G) using HepaRG (AID 2283499)
In short: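 GADD45G transcript level by qRT-PCR (housekeeping-normalized: ACTB, GAPDH, POLR2A) after 48 h chemical treatment of a single HepaRG lot in serum-free induction medium; eight-point half-log series up to 100 uM in 0.5% DMSO, duplicates, up- or down-regulation scored.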

[13] = read-out: Glutamate-cysteine ligase regulatory (GCLM), GCLM (gene 2730); assay: LTEA_HepaRG_GCLM: Life Technologies and Expression Analysis (LTEA) Assay for Glutamate-cysteine ligase regulatory (GCLM) using HepaRG (AID 2283500)
In short: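 In this multiplexed HepaRG gene-expression assay, GCLM mRNA change after 48 h treatment (8 concentrations, max 100 uM) was scored against DMSO by bidirectional curve fitting.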

[14] = read-out: Glutathione S-transferase M3 (GSTM3), GSTM3 (gene 2947); assay: LTEA_HepaRG_GSTM3: Life Technologies and Expression Analysis (LTEA) Assay for Glutathione S-transferase M3 (GSTM3) using HepaRG (AID 2283501)
In short: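 GSTM3 transcript levels came from Fluidigm TaqMan qRT-PCR normalized to three housekeeping genes, fitted in both directions against DMSO. HepaRG cultures received chemicals for 48 h in serum-free induction medium (0.5% DMSO), 8 half-log concentrations up to 100 uM, duplicate.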

[15] = read-out: Hypoxia-inducible factor 1-alpha (Homo sapiens) (UniProt Q16665); assay: LTEA_HepaRG_HIF1A: Life Technologies and Expression Analysis (LTEA) Assay for Hypoxia-inducible factor 1 (HIF1A) Trancription factor using HepaRG (AID 2283503);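 further: HIF1A transcript by TaqMan qRT-PCR normalized to ACTB GAPDH and POLR2A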
In short: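 Gain- or loss-of-signal HIF1A mRNA changes are fitted against a DMSO baseline. HepaRG cultures receive eight concentrations, highest 100 uM, for 48 h in serum-free induction medium with 0.5% DMSO.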

[16] = read-out: 3-Hydroxy-3-Methylglutaryl-CoA Synthase 2 (HMGCS2), HMGCS2 (gene 3158); assay: LTEA_HepaRG_HMGCS2: Life Technologies and Expression Analysis (LTEA) Assay for 3-Hydroxy-3-Methylglutaryl-CoA Synthase 2 (HMGCS2) using HepaRG (AID 2283504)
In short: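 Readout is HMGCS2 transcript by qRT-PCR, housekeeping-normalised (ACTB/GAPDH/POLR2A) and fitted bidirectionally against 0.5% DMSO. Differentiated HepaRG cells received chemicals 48 h, duplicate wells, eight half-log concentrations topping at 100 uM.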

[17] = read-out: HGF (gene 3082); assay: LTEA_HepaRG_HGF: Life Technologies and Expression Analysis (LTEA) Assay for Hepatocyte Growth Facto (HGF) using HepaRG (AID 2283505)
In short: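 HGF transcript was quantified by TaqMan qRT-PCR against three housekeeping genes after 48 h treatment of HepaRG cells. Exposure ran in duplicate over eight half-log steps topping at 100 uM in 0.5% DMSO vehicle.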

[18] = read-out: Cytochrome P450 4A22 (Homo sapiens) (UniProt Q5TCH4); assay: LTEA_HepaRG_CYP4A22: Life Technologies and Expression Analysis (LTEA) Assay for Cytochrome P450 4A22 (CYP4A22) using HepaRG (AID 2283495)
In short: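 Gene expression measured by qRT-PCR against three housekeeping genes (ACTB, GAPDH, POLR2A), with gain or loss fitted relative to 0.5% DMSO vehicle. HepaRG cultures received 48 h chemical treatment, top concentration 100 uM, half-log steps, duplicate wells.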

[19] = read-out: Insulin Like Growth Factor 1 (IGF1), IGF1 (gene 3479); assay: LTEA_HepaRG_IGF1: Life Technologies and Expression Analysis (LTEA) Assay for Insulin Like Growth Factor 1 (IGF1) using HepaRG (AID 2283506)
In short: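 Endpoint: IGF1 mRNA change by qRT-PCR, housekeeping-normalized, fitted bidirectionally relative to 0.5% DMSO vehicle. Human HepaRG cells were treated 48 h in serum-free induction medium, eight half-log concentrations topping at 100 uM.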

[20] = read-out: Heat shock 70 kDa protein 1 (HSPA1A), gene 3303; assay: LTEA_HepaRG_HSPA1A: Life Technologies and Expression Analysis (LTEA) Assay for Heat shock 70 kDa protein 1 (HSPA1A) using HepaRG (AID 2283502)
In short: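 An oxidative-stress marker readout: HepaRG cells treated 48 h in duplicate with an eight-point series (highest 100 uM) had HSPA1A mRNA quantified by TaqMan qRT-PCR. Activity was fitted in both directions using 0.5% DMSO as baseline.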

Measured: AC50

Sequence of Hypoxia-inducible factor 1-alpha (Homo sapiens) (Q16665 whole entry, looked up): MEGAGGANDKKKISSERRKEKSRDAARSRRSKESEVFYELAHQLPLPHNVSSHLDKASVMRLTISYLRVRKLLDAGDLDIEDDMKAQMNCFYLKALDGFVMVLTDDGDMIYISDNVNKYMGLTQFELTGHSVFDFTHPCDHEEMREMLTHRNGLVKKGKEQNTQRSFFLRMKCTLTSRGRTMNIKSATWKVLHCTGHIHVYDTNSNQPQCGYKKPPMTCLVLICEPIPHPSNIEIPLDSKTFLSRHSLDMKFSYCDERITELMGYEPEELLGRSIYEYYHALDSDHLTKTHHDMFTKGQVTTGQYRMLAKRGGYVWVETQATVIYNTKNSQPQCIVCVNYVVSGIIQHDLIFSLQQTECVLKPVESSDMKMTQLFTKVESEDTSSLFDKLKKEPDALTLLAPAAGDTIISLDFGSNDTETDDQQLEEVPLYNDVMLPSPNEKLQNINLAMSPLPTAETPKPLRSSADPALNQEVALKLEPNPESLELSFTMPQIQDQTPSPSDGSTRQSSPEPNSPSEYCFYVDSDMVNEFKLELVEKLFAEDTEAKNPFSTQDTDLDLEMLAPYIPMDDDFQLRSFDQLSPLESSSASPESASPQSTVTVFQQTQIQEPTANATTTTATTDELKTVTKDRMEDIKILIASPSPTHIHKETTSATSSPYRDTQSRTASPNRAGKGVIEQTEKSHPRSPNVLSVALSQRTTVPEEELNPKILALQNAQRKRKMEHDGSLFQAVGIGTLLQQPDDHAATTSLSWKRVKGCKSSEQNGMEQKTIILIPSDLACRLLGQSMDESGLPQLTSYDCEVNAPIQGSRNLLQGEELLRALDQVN
Sequence of Cytochrome P450 3A4 (Homo sapiens) (P08684 whole entry, looked up): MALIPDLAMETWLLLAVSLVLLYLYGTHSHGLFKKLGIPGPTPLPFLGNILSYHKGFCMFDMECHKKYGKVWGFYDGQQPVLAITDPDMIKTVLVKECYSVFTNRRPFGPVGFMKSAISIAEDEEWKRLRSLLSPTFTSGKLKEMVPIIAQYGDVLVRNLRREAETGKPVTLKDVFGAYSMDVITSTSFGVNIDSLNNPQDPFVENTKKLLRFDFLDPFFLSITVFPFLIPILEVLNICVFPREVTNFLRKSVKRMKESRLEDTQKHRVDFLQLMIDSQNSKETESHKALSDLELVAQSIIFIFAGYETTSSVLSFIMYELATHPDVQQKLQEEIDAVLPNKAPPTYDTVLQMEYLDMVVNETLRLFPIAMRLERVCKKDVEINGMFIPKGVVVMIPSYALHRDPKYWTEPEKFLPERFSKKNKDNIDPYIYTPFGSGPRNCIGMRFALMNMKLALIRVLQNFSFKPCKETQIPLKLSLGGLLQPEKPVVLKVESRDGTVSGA
Sequence of Cytochrome P450 3A7 (Homo sapiens) (P24462 whole entry, looked up): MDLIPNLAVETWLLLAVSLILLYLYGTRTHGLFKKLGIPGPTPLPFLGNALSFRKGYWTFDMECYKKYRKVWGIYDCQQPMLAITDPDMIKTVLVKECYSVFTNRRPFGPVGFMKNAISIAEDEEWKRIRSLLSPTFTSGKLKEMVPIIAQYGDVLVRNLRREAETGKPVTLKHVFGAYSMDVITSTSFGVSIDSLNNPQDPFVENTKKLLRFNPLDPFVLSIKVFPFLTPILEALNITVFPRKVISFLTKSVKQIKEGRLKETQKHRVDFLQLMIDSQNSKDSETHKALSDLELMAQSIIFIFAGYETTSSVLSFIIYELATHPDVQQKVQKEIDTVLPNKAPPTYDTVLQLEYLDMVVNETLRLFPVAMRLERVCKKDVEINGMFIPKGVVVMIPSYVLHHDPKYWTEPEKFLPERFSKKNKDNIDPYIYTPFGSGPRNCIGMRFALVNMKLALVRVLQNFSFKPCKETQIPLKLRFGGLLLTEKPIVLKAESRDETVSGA

CO/C=C(/C(=O)OC)c1ccccc1COc1cccc(C(F)(F)F)n1
active: [1] 8.05 µM | [2] 8.83 µM | [3] 50 µM | [5] 5.1 µM | [6] 3.4 µM | [7] 12.1 µM | [8] 5.35 µM | [9] 8.85 µM | [10] 9.29 µM | [12] 6.56 µM | [13] 8.95 µM | [14] 50 µM | [15] 32 µM | [16] 6.85 µM | [17] 50 µM
inactive: [4] | [11]

O=C(O)C(F)(F)C(F)(F)C(F)(F)C(F)(F)C(F)(F)C(F)(F)C(F)(F)C(F)(F)F
active: [1] 81.7 µM | [2] 77.9 µM | [4] 83.4 µM | [5] 77 µM | [6] 89 µM | [8] 81.1 µM | [18] 90 µM | [9] 86.7 µM | [10] 86.8 µM | [11] 75.3 µM | [12] 85.6 µM | [13] 77 µM | [16] 80.4 µM | [17] 50 µM | [19] 77 µM
inactive: [3] | [7] | [14] | [15]

CCC(C)(c1ccc(O)cc1)c1ccc(O)cc1
active: [9] 50 µM
not listed: [18] | [19]
inactive: all other assays above

O=C(NC(=O)c1c(F)cccc1F)Nc1cc(Cl)c(OC(F)(F)C(F)F)c(Cl)c1
active: [8] 25.1 µM | [9] 13.6 µM | [16] 34.7 µM
not listed: [18] | [19]
inactive: all other assays above

Reference: PubChem BioAssay (EPA / NIEHS)
